Bioassay records: PubChem, National Center for Advancing Translational Sciences (NCATS)
ALDH1A1 inh = qHTS Assay for Inhibitors of Aldehyde Dehydrogenase 1 (ALDH1A1); Purified ALDH1A1, NADH fluorescence, propionaldehyde substrate; Potency, µM (series often up to 75.3 µM), usual class: inhibitors; hit rate 7.3% among 220,000; AID 1030, 2008
HPGD block = qHTS Assay for Inhibitors of HPGD (15-Hydroxyprostaglandin Dehydrogenase). hit rate 4.3% among 150,000. purified HPGD, NADH fluorescence kinetic, PGE2 substrate. 15-hydroxyprostaglandin dehydrogenase [NAD(+)] (Homo sapiens), P15428. AID 894, 2007. Potency, µM, usual class: inhibitors
Target sequence (P15428 whole entry, looked up): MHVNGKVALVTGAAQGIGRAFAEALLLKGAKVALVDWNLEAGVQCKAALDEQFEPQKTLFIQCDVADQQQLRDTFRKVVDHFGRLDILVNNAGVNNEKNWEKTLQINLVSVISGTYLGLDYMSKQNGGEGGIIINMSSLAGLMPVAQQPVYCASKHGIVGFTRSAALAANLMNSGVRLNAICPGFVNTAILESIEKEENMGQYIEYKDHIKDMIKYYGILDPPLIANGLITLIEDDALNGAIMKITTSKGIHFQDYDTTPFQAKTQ
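NADH formation kinetics: reaction with 30 uM PGE2 and 1 mM NAD+ (final), 20 nM enzyme, Tris-HCl pH 8 with Tween 20, after 15 min compound preincubation at room temperature. Fluorescence change, last versus first of five reads.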
PNC inhibitor = High Content Assay for Compounds that inhibit the Assembly of the Perinucleolar Compartment; PC3M PTB-GFP, PNC prevalence imaging, 16 h; active compounds read low; activity change (PNC), negative = inhibition, % at 10 µM; hit rate 3.1% among 140,000;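 active = readout at or below -70, meaning at least 70% loss of cells showing the perinucleolar compartment, a nuclear body marking cancer cells; inconclusive = readout between -30 and a set limit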
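PC3M cells stably expressing PTB-GFP, 750–1000 cells/well, treated 16 h at 37 °C with compound (23 nl of library stock), in duplicate. After paraformaldehyde fixation and Hoechst stain, imaged at 20x; PNC prevalence scored by image analysis.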
Of the large screens only hits and unclear results are named; the others gave an inactive call. Sampled rows, rich in hits. Any-hit rate of the full collection: about 11%. Unless noted, calls follow the shape of the dose curve; as a rule, active = well fitted inhibition curve with a large enough effect (not every such curve was filed as active); inconclusive = small, poorly fitted or top-dose-only effect, or another doubt; inactive = no such curve, though single readings can be large or run the other way.

COc1ccc(S(=O)(=O)N(NC2=NS(=O)(=O)c3ccccc32)C(=O)C(C)C)cc1	none (no result: HPGD block, PNC inhibitor)
CCCCCC(=O)Nc1ccc(N2CCN(C(=O)c3ccccc3)CC2)cc1	none
N=C(c1cccc([N+](=O)[O-])c1)N1CCCCC1	none (no result: HPGD block, PNC inhibitor)
Cn1c(SCc2ccccc2)nnc1-c1ccco1	none (no result: HPGD block, PNC inhibitor)
Cc1ccc(C)c(Cc2c(C)nc3c(C(=O)NCc4ccc5c(c4)OCO5)cnn3c2C)c1	ALDH1A1 inh inconclusive, HPGD block inconclusive, PNC inhibitor -92
COc1ccc(S(=O)(=O)NC(CC(=O)NCc2ccco2)C(C)C)cc1 (stereo unspecified)	PNC inhibitor inconclusive
Cc1ccc2[nH]c(=O)c(CN(Cc3nnnn3C3CCCC3)C3CCCCC3)cc2c1	ALDH1A1 inh 25µM, PNC inhibitor -100
CC1(C)OC(=O)C=C[C@@]2(C)C1C[C@@H](O)[C@]1(C)C2CC[C@@]2(C)C(c3ccoc3)OC(=O)[C@H]3O[C@]321 (stereo partly specified)	none (no result: PNC inhibitor)
Cn1ccnc1Sc1cc(NCCCO)c([N+](=O)[O-])c2nonc12	none (no result: HPGD block, PNC inhibitor)
CC(C)(C)SCCNC(=O)CN(c1ccccc1)S(=O)(=O)c1ccc(F)cc1	none (no result: HPGD block, PNC inhibitor)
NC(=O)Cn1nnc(-c2ccc(CN3CCCCC3)cc2)n1	none (no result: HPGD block, PNC inhibitor)
Cc1ccc(NC(=S)/C(=C(\[O-])c2ccc(F)cc2)[n+]2ccccc2)cc1	ALDH1A1 inh 10µM (no result: HPGD block, PNC inhibitor)
CCOc1ccc(-c2csc(/C(C#N)=C\c3ccc(O)c([N+](=O)[O-])c3)n2)cc1	HPGD block 3.16µM, PNC inhibitor inconclusive
COc1ccc(CNc2ncnc3ccc(-c4ccccc4CN(C)C)cc23)c(OC)c1	HPGD block inconclusive (no result: PNC inhibitor)
C=CCc1ccccc1OCC(O)CNC (stereo unspecified)	ALDH1A1 inh 22.4µM
CNC(=O)OC(C)CNS(=O)(=O)c1ccc(C)cc1 (stereo unspecified)	PNC inhibitor inconclusive
CCCCCCNc1nc(-c2ccc(OC)cc2)c(CCC(=O)O)s1	ALDH1A1 inh 22.4µM, HPGD block inconclusive
C=C(Nc1ccc(OCC)cc1)Nc1ccc(OCC)cc1	none (no result: PNC inhibitor)
COC(=O)c1ccc(COC(=O)c2ccc(N(C)C)cc2)cc1	ALDH1A1 inh 25.1µM, HPGD block inconclusive
FC(F)(F)c1cccc(NC(=S)NCC2COc3ccccc3O2)c1 (stereo unspecified)	HPGD block inconclusive
Cc1ccccc1NC(=O)NCCN1C(=O)C2C3C=CC(C3)C2C1=O (stereo unspecified)	none
O=C(O)NCC1CCCCC1 (tested in a mixture with another compound)	none (no result: PNC inhibitor)
COCC(=O)N1CCC[C@@]2(CCN(C(c3ccccc3)c3ccccc3)C2)C1	none (no result: PNC inhibitor)
CCc1ccc(NCCC(=O)c2ccc(Cl)cc2)cc1	ALDH1A1 inh 1.6µM
O=C(CSc1nc2ccc(Cl)cc2[nH]1)c1ccc2c(c1)OCO2	ALDH1A1 inh 18µM, PNC inhibitor inconclusive
CC1CCCN(C(=O)CSc2cnc3ccccc3n2)C1 (stereo unspecified)	ALDH1A1 inh 28µM, HPGD block 4.5µM
O=C(O)[C@@H]1[C@@H](C(=O)Nc2ccccc2)[C@@H]2C=C[C@@H]1O2	none (no result: PNC inhibitor)
COc1ccc(NC(=O)CC(c2ccc(F)cc2)c2ccc(OC(C)C)cc2)cc1 (stereo unspecified)	ALDH1A1 inh 0.199µM
Oc1ccc(Cl)cc1C=Nc1ccccc1Br	none
CCN(CCCNC(=O)c1c(C)cc(=O)oc1C)c1ccccc1	ALDH1A1 inh 7.94µM, PNC inhibitor inconclusive
CCc1cccc2c(C(=O)CSc3nncn3-c3ccc(OC)cc3)c[nH]c12	PNC inhibitor -104
COc1ccc(-c2n[nH]c(=S)n2/N=C/C=C/c2ccccc2OC)cc1	HPGD block 1.3µM
COc1ccc(CNC(=O)CSc2nc3ccc(N)cc3s2)cc1	ALDH1A1 inh inconclusive
O=C(CSCCO)Nc1ccc(C2CCCCC2)cc1	ALDH1A1 inh 7.1µM, HPGD block 4.5µM, PNC inhibitor -127
Cc1ccnc(NC(=S)NC(=O)c2ccco2)c1	none
N#Cc1c(NC(=O)CSc2n[nH]c(N)n2)oc(-c2ccccc2)c1-c1ccccc1	ALDH1A1 inh inconclusive
CC(C)(C)NC(=O)NC(=O)CSc1cccc(C(F)(F)F)c1	none (no result: HPGD block, PNC inhibitor)
CC(=Nc1ccccc1)C1=C(O)CC(C)(C)CC1=O	none (no result: HPGD block, PNC inhibitor)
CC(=O)N(C)c1ccc(NS(=O)(=O)Cc2ccccc2)cc1	none
Cc1ccc(NC(=O)CCCc2nc3ccccc3s2)c(O)c1	none (no result: HPGD block, PNC inhibitor)
COC(=O)C1=C(C)N(Cc2ccccc2)C2=C3C(=O)OCCC3[C@@](O)(C(=O)OC)C(=O)N2C1c1ccccc1 (stereo partly specified)	none (no result: HPGD block, PNC inhibitor)
COc1cccc(NC(=O)CSc2nc3ccccc3c(=O)n2CCCC(=O)N2CCCC2)c1	ALDH1A1 inh inconclusive, HPGD block 28µM, PNC inhibitor inconclusive
CCOC(=O)CC(=O)NC1(Cc2ccc(O)cc2)CCCCC1	none (no result: HPGD block, PNC inhibitor)
Fc1c(F)c(F)c(N/N=C/c2c[nH]c3ccccc23)c(F)c1F	ALDH1A1 inh 31.6µM, PNC inhibitor inconclusive
CN(Cc1ccccc1)c1nc(N)c([N+](=O)[O-])c(Nc2cccc(F)c2)n1	none
Cc1c(C(=O)c2ccc(Cl)c([N+](=O)[O-])c2)c2ccccn2c1CCC#N	ALDH1A1 inh inconclusive
O=C(Nc1ccccc1Br)C1CCN(C(=O)Cc2ccccc2)CC1	none
Cc1nn(-c2ccccc2)c(C)c1/C=N/NC(=O)CSc1nnc(SCc2ccc(Cl)cc2)s1	none
N#CCCN(Cc1cccs1)C(=O)c1ccc(Cl)cc1	none (no result: HPGD block, PNC inhibitor)
COCCCNCC(O)C(F)(F)F (stereo unspecified)	none (no result: HPGD block, PNC inhibitor)
COc1coc(/C=C/C(=O)O)cc1=O	none
COc1ccccc1N1C(=N)S/C(=C\c2ccc(-c3ccccc3C(=O)O)o2)C1=O	ALDH1A1 inh inconclusive, HPGD block 25µM
O=C(CN1CCC(c2nc3ccccc3[nH]2)CC1)Nc1ccc2c(c1)OCO2	none
COc1ccc(OCCCC(=O)Nc2nncs2)cc1	PNC inhibitor -100.0
CCOC(=O)c1ccc(NS(=O)(=O)c2cc(-c3nnnn3C(C)C)ccc2OC)cc1	ALDH1A1 inh 2.82µM
COC(=O)[C@@H]1C[C@H]2CC[C@H](O)C[C@H]2N1Cc1ccc(N2CCOCC2)cc1	none (no result: PNC inhibitor)
O=C(CNC1CCCCCC1)Nc1ccc(S(=O)(=O)NC2CC2)cc1	PNC inhibitor inconclusive
COc1ccc(C)cc1NC(=O)CN(c1ccccc1F)S(C)(=O)=O	none
CCOc1ccccc1OCCCNCc1ccco1	ALDH1A1 inh inconclusive
O=C(Cc1ccccc1)Nc1nnc(SCC(=O)NC2CCCC2)s1	none (no result: HPGD block, PNC inhibitor)
Cc1ccccc1N1C(=O)C(Cl)=C(N2CCN(c3ccccc3)CC2)C1=O	ALDH1A1 inh inconclusive, PNC inhibitor -85
COC(=O)c1cccc(C23CC4(C2)[C@H](CN(Cc2cccnc2)[C@@H]4c2ccccc2)C3c2ccc(C(F)(F)F)cc2)c1 (stereo partly specified)	none (no result: PNC inhibitor)
CCC(C)NC(=O)CSc1nnc(-c2c[nH]c3ccccc23)o1 (stereo unspecified)	none (no result: HPGD block, PNC inhibitor)
COc1cc(/C=N/NC2=NC(C)(C)Cc3ccccc32)cc(OC)c1OC	none (no result: HPGD block, PNC inhibitor)
C/C(=N\NC(=O)CC1(C)OCCO1)c1cccs1	PNC inhibitor -88.4
O=[N+]([O-])c1cccc(-c2n[nH]c(=S)n2-c2ccc(Br)cc2)c1	none (no result: HPGD block, PNC inhibitor)
Cc1cc(C(=O)COc2ccc(C#N)cc2)c(C)n1-c1ccc2c(c1)OCO2	none
Cc1cccc(SCc2noc(C(=O)NC(C)C)c2C(=O)O)c1	none
O=C(O/N=C1\CCCCC1c1ccc([N+](=O)[O-])cc1[N+](=O)[O-])c1c(F)cccc1F (stereo unspecified)	ALDH1A1 inh 18µM
O=C(NCC1CCCO1)c1cccc(F)c1 (stereo unspecified)	HPGD block 22.4µM
